An excerpt weighted towards active compounds, which were near 1.6% of everything screened.
p97 inhibitor: blocks human p97 ATPase activity | P55072 | inhibition, % at 8 µM | 0.42% of 220,000 active | recombinant p97 ATPase, Kinase-Glo ATP luminescence, 3 h; in the data active = inhibition above about 15%;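 also: 0% = DMSO vehicle and 100% = wells lacking enzyme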
S1P3 antagonist: blocks the human S1P3 receptor. Q99500. CHO S1P3 NFAT-BLA reporter, FRET fluorescence, antagonist mode. inhibition, % at 4.98 µM. 0.27% of 170,000 active. AID 485;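 active = inhibition above the plate cutoff, the mean inhibition of test wells on that plate plus 3 SD, cut at about 28% in these data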;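 also: cells challenged with S1P at its EC80 of 0.8 µM; blue over green emission ratio from cleaved BLA substrate after 4 h stimulation; 0% = S1P-stimulated wells and 100% = unstimulated DMSO-only wells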
S1P4 antagonist: blocks the human S1P4 receptor; O95977; S1P4-expressing cells, antagonist mode, reporter read-out; inhibition, % at 4.98 µM; 0.26% of 220,000 active; AID 1510; in the data active = inhibition above about 29%;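 also: 0% = wells stimulated with agonist and 100% = vehicle wells without agonist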
Redox H2O2 prof: compounds producing H2O2 with reducing agent – biochemical, NIH compound library profiling, artefact control for MLSCN library redox annotation, primary screen; DTT-dependent redox cycling H2O2, phenol red/HRP absorbance; 100% = 100 µM peroxide control, 0% = buffer; activation, % at 10 µM; 0.03% of 200,000 active; AID 878;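 active = activation of at least 50% relative to the plate's high and low controls in the primary single-dose screen; inactive = activation below 50%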;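 also: compound incubated with DTT at 0.8 mM final as the reducing agent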
Arbovirus inh: blocks arbovirus infection. 0.37% of 200,000 active. arbovirus infection cell-based antiviral screen. inhibition, % at 10 µM; in the data active = inhibition above about 30%
S1P4 agonist: activates the human S1P4 receptor. O95977. S1P4-expressing cell line, agonist reporter assay. activation, % at 4.98 µM. 0.35% of 220,000 active; in the data active = activation above about 11%;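 also: 0% = DMSO vehicle and 100% = reference agonist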
S1P4 antag cf: human S1P4 antagonism, confirmation. 71% of 520 active. shares compounds with S1P4 antagonist. inhibition, % at 4.98 µM. S1P4-expressing cell line, antagonist mode, reporter read-out. AID 1524; in the data active = inhibition above about 30%
S1P1 antag: blocks human S1P1, counter-screen for S1P4 antagonists; shares compounds with S1P4 antagonist; cell-based S1P1 antagonist counterscreen, inhibition; inhibition, % at 4.98 µM; 37% of 520 active; AID 1564; in the data active = inhibition above about 40%;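 also: receptor stimulated with S1P near its EC80; 0% = agonist stimulated wells and 100% = vehicle only wells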
Target sequence (P21453 whole entry, looked up): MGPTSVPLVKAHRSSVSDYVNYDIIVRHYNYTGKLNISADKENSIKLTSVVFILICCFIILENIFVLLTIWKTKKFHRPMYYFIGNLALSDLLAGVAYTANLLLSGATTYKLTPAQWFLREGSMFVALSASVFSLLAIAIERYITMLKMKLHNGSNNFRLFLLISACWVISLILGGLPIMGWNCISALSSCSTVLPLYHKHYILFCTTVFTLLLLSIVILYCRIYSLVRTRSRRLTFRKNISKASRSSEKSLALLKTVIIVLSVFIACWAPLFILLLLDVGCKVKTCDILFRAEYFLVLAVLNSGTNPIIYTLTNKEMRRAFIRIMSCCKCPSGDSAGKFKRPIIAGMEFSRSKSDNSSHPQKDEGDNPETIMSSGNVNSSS
Starred values were filed as active, the others as inactive; x = no result shown.

SMILES | p97 inhibitor | S1P3 antagonist | S1P4 antagonist | Redox H2O2 prof | Arbovirus inh | S1P4 agonist | S1P4 antag cf | S1P1 antag
COc1ccc(-n2c(=O)c3c4c(sc3n3c(=S)[nH]nc23)CCCC4)cc1 | 4 | -11 | 7 | 0 | 2 | -1 | x | x
O=C(NCc1cccnc1)/C(=C\c1ccc(-c2ccc(Br)cc2)o1)S(=O)(=O)c1ccccc1 | 2 | 22 | 52* | 0 | -44 | 1 | 106* | 64*
O=C(/C=C/c1ccccc1[N+](=O)[O-])c1ccccc1Br | 0 | -6 | 36* | -1 | -23 | -1 | 79* | 28
O=[N+]([O-])c1cccc(-c2noc(-c3cccs3)n2)c1 | 3 | 12 | -7 | x | x | 1 | x | x
CCOc1ccc(Nc2cc(=O)oc3ccccc23)cc1 | 6 | x | -1 | 3 | -9 | -1 | x | x
Cc1nc2ccc(NC(=O)c3nn(CC(C)C)c(=O)c4ccccc34)cc2s1 | -13 | -13 | 40* | 0 | -25 | -2 | 45* | 23
Cc1c(Cl)cccc1NC(=O)CCC(=O)NNC(=O)c1ccccc1Cl | 3 | x | 2 | -6 | 4 | -1 | x | x
CN1c2ccccc2Oc2nnc(N3CCN(Cc4ccccc4)CC3)cc21 | -5 | -10 | 33* | 1 | -34 | 2 | 25 | 15
CC1=CC(=O)C(C(C)C)=C/C1=N/OS(=O)(=O)c1ccccc1 | 6 | 6 | 38* | x | x | 0 | 79* | -19
CCn1c(C)cc(/C=C2/SC(=S)NC2=O)c1C | 6 | -12 | -11 | 0 | -5 | -1 | x | x
Nc1ccccc1Oc1ccc2ccccc2c1 | -3 | -7 | 6 | 0 | -26 | -1 | x | x
COc1ccc(CCNC(=O)C2CCN(Cc3nc(-c4cccc(Cl)c4)oc3C)CC2)cc1OC | 1 | -12 | 30* | 0 | -27 | -2 | 4 | -10
Cc1c([N+](=O)[O-])c([N+](=O)[O-])nn1CC(=O)N1CCCCC1 | 6 | 1 | -18 | 0 | 4 | 1 | x | x
CC1CCc2c(sc3nc(C4CC4)nc(SCC(=O)NCc4ccco4)c23)C1 (stereo unspecified) | x | 18 | x | x | x | x | x | x
COc1ccc(OC)c(C2C(C(C)=O)=C(O)C(=O)N2CCN2CCOCC2)c1 (stereo unspecified) | -1 | -4 | 3 | 0 | 1 | -2 | x | x
COc1ccc2nc(/N=C/c3c(C)[nH]n(-c4ccc(C)cc4)c3=O)sc2c1 | -25 | 1 | -7 | 0 | -16 | 5 | x | x
Cc1cccc(N=C2NC(=O)/C(=C/c3cccn3C)S2)c1C | -5 | 23 | 36* | x | x | 1 | 16 | 14
O=S(=O)(/N=C/c1c(O)ccc2ccccc12)c1cccs1 | 3 | x | -19 | 0 | 5 | 1 | x | x
CCOc1ccc(CN2CCN(CC(O)Cn3c4ccccc4c4ccccc43)CC2)cc1 (stereo unspecified) | -7 | 0 | 42* | 0 | -34 | -1 | 71* | 83*
Cc1cccc(CS(=O)(=O)c2nnc([C@H](Cc3ccccc3)NC(=O)OC(C)(C)C)o2)c1 | -7 | x | 88* | 0 | -43 | -2 | 93* | 24
Oc1ccc(/C=N/Nc2cc(N3CCOCC3)nc(N3CCOCC3)n2)cc1O | 5 | -10 | 7 | 0 | -18 | -1 | x | x
N#C/C(=C\c1ccc2c(c1)OCO2)C(N)=S | 12 | -14 | 2 | x | x | 0 | x | x
CCOc1cc(/C=N/NC(=O)CN2CCCCC2)ccc1OCc1cccc(Cl)c1 | -2 | -4 | -8 | -1 | 6 | 0 | x | x
Oc1ccccc1C1CC(c2cccs2)=NC(c2cccc(Br)c2)N1 (stereo unspecified) | 7 | -1 | 30* | 0 | 0 | 2 | 43* | 20
Cc1nc2c(=O)n(C)c(=O)n(C)c2nc1Cl | 1 | 3 | 49* | 0 | -34 | 0 | 94* | 51*
SMILES | p97 inhibitor | S1P3 antagonist | S1P4 antagonist | Redox H2O2 prof | Arbovirus inh | S1P4 agonist | S1P4 antag cf | S1P1 antag
CCn1c(O)c(/C=C2\C=Nc3ccccc32)sc1=O | 2 | -5 | 2 | -1 | 2 | -2 | x | x
Cc1cc(C)c(C)c(OCc2nc(-c3cccnc3)no2)c1 | -6 | 1 | 30* | 0 | 3 | 3 | 9 | 12
COc1ccc(NC(=O)c2ccccc2NS(C)(=O)=O)cc1OC | 2 | -25 | 4 | 1 | 9 | 1 | x | x
O=[N+]([O-])c1ccc(/C=C/C2=NN(c3ccccc3)C(c3ccco3)C2)cc1 (stereo unspecified) | -1 | -6 | 4 | 2 | 2 | -1 | x | x
CCOC(=O)c1sc(NC(=O)c2ccccc2)cc1C | -1 | x | 3 | 0 | -11 | -2 | x | x
O=C(Nc1ccc(F)cc1)c1nn(-c2ccccc2)c(=O)cc1Cl | 5 | -8 | 45* | 0 | -31 | -3 | 75* | 71*
Nc1ccc2c(C(F)(F)F)cc(=O)oc2c1 | -3 | 5 | 46* | 1 | 5 | 0 | 45* | 35
Nc1cccc2c1C(=O)N(C(=O)c1ccc(Cl)c(S(=O)(=O)N3CCCCCC3)c1)C2=O | -1 | x | 32* | 0 | 2 | 3 | 33* | 0
O=C(Nc1ccc(Cl)cc1)/C(=C/c1cccc(O)c1)c1nc2ccccc2s1 | 4 | -10 | 38* | 0 | -34 | 0 | 99* | 62*
COc1ccc(/C=N/NC(=O)CSc2nnc(CCCc3ccc(OC)c(C)c3)o2)cc1 | -2 | x | -9 | 0 | -4 | -2 | x | x
O=c1[nH]nc(-c2ccccc2)c2ccccc12 | 1 | 10 | 14 | x | x | 2 | x | x
Cc1ccc(NC(=O)c2ccccc2)cc1 | -3 | x | 9 | 0 | 1 | -3 | x | x
Cc1nc(N)c(CC(Br)CBr)c(Cl)n1 (stereo unspecified) | 2 | 0 | 9 | x | x | -1 | x | x
O=c1/c(=C/c2ccc([N+](=O)[O-])cc2)sc2n1CCCN=2 | 1 | x | 34* | -8 | 0 | 0 | 22 | 31
CCN(CC)C(=O)CN(c1cccc(Br)c1)S(C)(=O)=O | 2 | 18 | 30* | -1 | -4 | 1 | 2 | -34
CN(C)/C=C/C(=O)c1cnc(-c2ccccc2)s1 | 3 | 2 | 38* | 0 | 13 | 1 | -5 | 1
O=C1c2ccccc2C(=O)N1CCCCSc1nc2ccccc2c(=O)n1CCCN1CCOCC1 | -14 | -5 | -10 | -2 | 21 | 0 | x | x
CCN(CC)C(=O)CN(c1cccc(C(F)(F)F)c1)S(C)(=O)=O | -3 | x | -17 | 0 | 8 | -2 | x | x
Cc1ccc(NC(=O)C2=C(c3ccccc3)S(=O)(=O)CCS2(=O)=O)cc1 | 8 | 0 | 45* | 0 | -31 | -2 | 108* | 5
COC(=O)c1c(NC(=O)c2ccc(C)o2)sc2c1CCCCC2 | 1 | -7 | -6 | 1 | 5 | 1 | x | x

Source: PubChem BioAssay (several laboratories)
